PubChem BioAssay (NCATS)
Inconclusive results are not listed. The source made the active and inactive calls. Unless noted, calls follow the shape of the full dose curve.

test system: not listed separately; assay: qHTS for Inhibitors of the Functional Ribonucleoprotein Complex (vRNP) of Lassa (LASV) Arenavirus: LASV Primary Screen - GLuc reporter signal (AID 1347082; calls by dose curve; tested in HEK293 reporter line; also: nearly all actives have a fitted effect of over 60% in size); details: LASV minigenome vRNP, Gaussia luciferase reporter; series mostly up to 57.5 µM; activity change, negative = inhibition: at the top concentration
% is scaled to controls: 0 for no effect and ±100 for the full control effect.

SMILES	activity change, negative = inhibition	Potency
Cc1ccc2nc(N)[nH]c(=O)c2c1Sc1ccncc1	-27.7% (inactive)	
CCCSS/C(CCO)=C(\C)N(C=O)Cc1cnc(C)nc1N	3.32% (inactive)	
CCC(OC(C)=O)C(CC(C)NC)(c1ccccc1)c1ccccc1 (stereo unspecified)	-18.1% [at 115 µM] (inactive)	
COc1cc(CC(C)N)c(OC)cc1Br (stereo unspecified)	-8.49% [at 115 µM] (inactive)	
CCCS(=O)c1ccc2nc(NC(=O)OC)[nH]c2c1 (stereo unspecified)		inactive
O=C1N(c2ccccc2)c2ccccc2C1(Cc1ccncc1)Cc1ccncc1		inactive
CCO[C@H]1O[C@@H]2OC3(C)CC[C@H]4[C@H](C)CC[C@@H]([C@H]1C)[C@@]24OO3	-33% (inactive)	
C[C@H](N)[C@H](O)c1ccc(O)c(O)c1	-11.4% (inactive)	
c1ccc2c(c1)Sc1ccccc1N2CC1CN2CCC1CC2 (stereo unspecified)	-16.1% (inactive)	
CC[C@]1(O)CC[C@H]2[C@@H]3CCC4=CCCC[C@@H]4[C@H]3CC[C@@]21C	-21.8% (inactive)	
O=C(OCC(O)CO)c1ccccc1Nc1ccnc2cc(Cl)ccc12 (stereo unspecified)	-16.1% (inactive)	

test system: not listed separately; assay: qHTS for Inhibitors of the Functional Ribonucleoprotein Complex (vRNP) of Lassa (LASV) Arenavirus: Viability assay - alamar blue signal for LASV Primary Screen (AID 1347083; calls by dose curve; tested in HEK293 reporter line; also: nearly all actives have a fitted effect of over 80% in size; also: potency is read from the fitted curve at half-maximal effect); details: cell viability, alamar blue fluorescence (LASV minigenome counter-screen); series mostly up to 57.5 µM; activity change, negative = reduced viability: at the top concentration

SMILES	activity change, negative = reduced viability	Potency
CCCCCN=C(N)N/N=C/c1c[nH]c2ccc(OC)cc12	-168% (inactive)	
Clc1ccccc1C(c1ccccc1)(c1ccccc1)n1ccnc1		inactive
CCCCCCCCCCCCCCCC[n+]1ccccc1		15.8 µM (active)
COc1cccc2c1C(=O)c1c(O)c3c(c(O)c1C2=O)C[C@@](O)(C(C)=O)C[C@@H]3O[C@H]1C[C@H](N)[C@H](O)[C@H](C)O1		0.891 µM (active)
O=C1[C@H]2CCCC[C@H]2C(=O)N1CCCCN1CCN(c2nsc3ccccc23)CC1	11.2% (inactive)	
CC(C)n1nc(-c2cc3cc(O)ccc3[nH]2)c2c(N)ncnc21		1.78 µM (active)
CCOC(=O)N1CCC(n2c(=O)[nH]c3cc(Cl)ccc32)CC1	-38.4% (inactive)	
O[C@@H](COc1cccc2ncccc12)CN1CCN(C2c3ccccc3[C@@H]3[C@H](c4ccccc42)C3(F)F)CC1 (stereo partly specified)		12.2 µM (active)

test system: not listed separately; assay: qHTS for Inhibitors of the Functional Ribonucleoprotein Complex (vRNP) of Lymphocytic Choriomeningitis Arenaviruses (LCMV): Viability assay - alamar blue signal for LCMV Primary Screen (AID 1347085; calls by dose curve; tested in HEK293 reporter line; also: nearly all actives have a fitted effect of over 80% in size; also: potency is read from the fitted curve at half-maximal effect); details: alamar blue viability counter-screen, LCMV vRNP screen cells; series mostly up to 57.5 µM; activity change, negative = lower viability: at the top concentration

SMILES	Potency	activity change, negative = lower viability
CO[C@@H]1[C@@H](OC)[C@H](C)[C@@](O)(CC(=O)O)O[C@H]1[C@H](C)[C@H]1O[C@@]2(CC[C@@](C)([C@H]3CC[C@@](C)([C@@H]4O[C@@H]([C@H]5O[C@](C)(O)[C@H](C)C[C@@H]5C)C[C@@H]4OC4C[C@H](OC)[C@@H](OC)[C@H](C)O4)O3)O2)C[C@H](O)[C@H]1C (stereo partly specified)	2 µM (active)	
Clc1ccccc1C(c1ccccc1)(c1ccccc1)n1ccnc1		-9.66% (inactive)
Cc1nc2ccccc2n1Cc1ccc(Cl)cc1		-30.5% (inactive)
CC(=O)SC[C@@H](Cc1ccccc1)C(=O)NCC(=O)OCc1ccccc1		-0.736% (inactive)
Clc1ccc(CSC(Cn2ccnc2)c2ccc(Cl)cc2Cl)cc1 (stereo unspecified)		-30.2% (inactive)
COc1cccc2c1C(=O)c1c(O)c3c(c(O)c1C2=O)C[C@@](O)(C(C)=O)C[C@@H]3O[C@H]1C[C@H](N)[C@H](O)[C@H](C)O1	0.355 µM (active)	
Nc1c2ccccc2nc2ccccc12	14.1 µM (active)	
COC(=O)c1nc(Cl)c(Cl)nc1N		-144% (inactive)
O=C1[C@H]2CCCC[C@H]2C(=O)N1CCCCN1CCN(c2nsc3ccccc23)CC1		12.3% (inactive)
CC[N+](CC)(CC)CCOc1ccc(/C=C/c2ccccc2)cc1		-91.5% (inactive)
CCOC(=O)N1CCC(n2c(=O)[nH]c3cc(Cl)ccc32)CC1		-12% (inactive)
Oc1c(Cl)cc(Cl)c(Cl)c1Cc1c(O)c(Cl)cc(Cl)c1Cl		-33.9% (inactive)
O=C(Nc1ccc(Cl)cc1)Nc1ccc(Cl)c(C(F)(F)F)c1	14.1 µM (active)	
O=C(O)c1ccc(OCCCOc2ccc(C(=O)O)cc2)cc1		2.7% (inactive)

biological target: Nucleoprotein (Lymphocytic choriomeningitis virus (strain Armstrong)) (UniProt P09992); assay: qHTS for Inhibitors of the Functional Ribonucleoprotein Complex (vRNP) of Lymphocytic Choriomeningitis Arenaviruses (LCMV): LCMV Primary Screen - GLuc reporter signal (AID 1347086); details: LCMV minigenome vRNP cell assay, Gaussia luciferase reporter; series mostly up to 57.5 µM; activity change, negative = inhibition: at the top concentration; also: nearly all actives have a fitted effect of over 70% in size; also: potency is read from the fitted curve at half-maximal effect
Sequence (P09992 whole entry, looked up): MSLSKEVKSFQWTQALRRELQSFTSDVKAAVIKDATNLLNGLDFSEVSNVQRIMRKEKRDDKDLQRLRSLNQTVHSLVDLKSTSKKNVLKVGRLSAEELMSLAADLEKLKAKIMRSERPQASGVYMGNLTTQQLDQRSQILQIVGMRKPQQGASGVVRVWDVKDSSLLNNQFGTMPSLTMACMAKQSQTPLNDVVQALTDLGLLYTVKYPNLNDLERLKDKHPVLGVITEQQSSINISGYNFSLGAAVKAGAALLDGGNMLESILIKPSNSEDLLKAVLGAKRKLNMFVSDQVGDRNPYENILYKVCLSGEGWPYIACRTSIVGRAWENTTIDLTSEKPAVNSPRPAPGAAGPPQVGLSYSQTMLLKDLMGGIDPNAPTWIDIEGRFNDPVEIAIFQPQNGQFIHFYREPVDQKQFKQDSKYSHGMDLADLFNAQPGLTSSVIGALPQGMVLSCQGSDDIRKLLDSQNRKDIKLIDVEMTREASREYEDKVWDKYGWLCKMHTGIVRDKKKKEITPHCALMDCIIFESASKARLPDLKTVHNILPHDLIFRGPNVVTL

SMILES	activity change, negative = inhibition	Potency
Cc1ccc2nc(N)[nH]c(=O)c2c1Sc1ccncc1	-34.6% (inactive)	
CO[C@@H]1[C@@H](OC)[C@H](C)[C@@](O)(CC(=O)O)O[C@H]1[C@H](C)[C@H]1O[C@@]2(CC[C@@](C)([C@H]3CC[C@@](C)([C@@H]4O[C@@H]([C@H]5O[C@](C)(O)[C@H](C)C[C@@H]5C)C[C@@H]4OC4C[C@H](OC)[C@@H](OC)[C@H](C)O4)O3)O2)C[C@H](O)[C@H]1C (stereo partly specified)		0.562 µM (active)
Clc1ccccc1C(c1ccccc1)(c1ccccc1)n1ccnc1	-34.4% (inactive)	
CCCSS/C(CCO)=C(\C)N(C=O)Cc1cnc(C)nc1N	-33.4% (inactive)	
COc1cc(CC(C)N)c(OC)cc1Br (stereo unspecified)	-33.6% [at 115 µM] (inactive)	
CCCS(=O)c1ccc2nc(NC(=O)OC)[nH]c2c1 (stereo unspecified)	-33.6% (inactive)	
CC(=O)SC[C@@H](Cc1ccccc1)C(=O)NCC(=O)OCc1ccccc1	-3.11% (inactive)	
Clc1ccc(CSC(Cn2ccnc2)c2ccc(Cl)cc2Cl)cc1 (stereo unspecified)	-73.4% (inactive)	
O=C1N(c2ccccc2)c2ccccc2C1(Cc1ccncc1)Cc1ccncc1		inactive
C[C@@H]1C[C@H]2[C@@H]3CCC4=CC(=O)C=C[C@]4(C)[C@@]3(Cl)[C@@H](O)C[C@]2(C)[C@@]1(OC(=O)c1ccco1)C(=O)CCl	11.1% (inactive)	
CC[C@]1(O)CC[C@H]2[C@@H]3CCC4=CCCC[C@@H]4[C@H]3CC[C@@]21C	-57.2% (inactive)	
Cc1cc2nc3ccc(=[N+](C)C)cc-3sc2cc1N		6.31 µM (active)
O=C1[C@H]2CCCC[C@H]2C(=O)N1CCCCN1CCN(c2nsc3ccccc23)CC1	-35.6% (inactive)	
O=C(OCC(O)CO)c1ccccc1Nc1ccnc2cc(Cl)ccc12 (stereo unspecified)	-18.8% (inactive)	
CC(C)n1nc(-c2cc3cc(O)ccc3[nH]2)c2c(N)ncnc21		1.78 µM (active)
CC[N+](CC)(CC)CCOc1ccc(/C=C/c2ccccc2)cc1	-62.6% (inactive)	
Cc1cc(C2CCCCC2)n(O)c(=O)c1	-78.3% (inactive)	
O=C(O)c1ccc(OCCCOc2ccc(C(=O)O)cc2)cc1	8.65% (inactive)	
